Format in all cases: functional
Assay [1] concerns the target Solute carrier family 2, facilitated glucose transporter member 1 (Homo sapiens) (UniProt P11166). In words: ST_JUDE_LEISH: Cytotoxicity at 2uM final concentration against transgenic Leishmania Mexicana promastigotes LmGLUT1 that are glucose transport deficient and complemented with the human glucose transporter GLUT1. Activity is measured by DNA content using SYBR green in vitro.

The target in assay [2] is Hexose transporter 1 (Plasmodium falciparum) (UniProt O97467). Kind of assay: ST_JUDE_LEISH: Cytotoxicity at 2uM final concentration against transgenic Leishmania Mexicana promastigotes LmPfHT that are glucose transport deficient and complemented with the Plasmodium falciparum hexose transporter. Activity is measured by DNA content using SYBR green in vitro.
The target of assay [3] is Glucose transporter (Leishmania mexicana) (UniProt O61059). Kind of assay: ST_JUDE_LEISH: Cytotoxicity at 2uM final concentration against transgenic Leishmania Mexicana promastigotes LmGT2 that are glucose transport deficient and complemented with the L. Mexicana glucose transporter 2. Activity is measured by DNA content using SYBR green in vitro.

For orientation: inhibition means the drop in the measured response relative to a control, in per cent.

SMILES strings stand for the structures.

Sequence of Solute carrier family 2, facilitated glucose transporter member 1 (Homo sapiens) (P11166 whole entry): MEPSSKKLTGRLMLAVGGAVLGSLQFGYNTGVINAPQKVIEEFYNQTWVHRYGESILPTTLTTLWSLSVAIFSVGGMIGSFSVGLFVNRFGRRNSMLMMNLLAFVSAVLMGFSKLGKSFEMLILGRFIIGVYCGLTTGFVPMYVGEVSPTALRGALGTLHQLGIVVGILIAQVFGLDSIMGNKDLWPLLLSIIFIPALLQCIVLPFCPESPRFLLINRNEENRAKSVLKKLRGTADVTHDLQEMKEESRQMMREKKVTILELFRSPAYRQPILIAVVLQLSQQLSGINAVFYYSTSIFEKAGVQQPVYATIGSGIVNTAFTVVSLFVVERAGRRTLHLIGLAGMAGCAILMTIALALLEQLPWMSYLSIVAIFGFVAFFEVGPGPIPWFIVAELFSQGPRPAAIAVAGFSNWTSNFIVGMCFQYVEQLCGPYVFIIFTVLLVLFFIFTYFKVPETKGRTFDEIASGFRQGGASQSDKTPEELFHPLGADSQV

For `c1ccc2sc(Sc3ncnc4sccc34)nc2c1`, the values for the inhibition in assay [1], in assay [2] and in assay [3] were 2.07%, -1.08% and 0.27%, respectively.

As to `CCN1CCN(c2cc(C)c3cc(NC(=O)c4cncc(Br)c4)ccc3n2)CC1`, the inhibition in assay [1] is -0.07%; in assay [2], -1.3%; in assay [3], -2.43%.

As to `O=C(NC1CCCCC1)N(Cc1ccc(-c2ccc(CNC3CCCC3)cc2)cc1)C1CCN(Cc2ccccc2)CC1`, the inhibition came out at 1.76% in assay [1], 3.96% in assay [2] and 5.15% in assay [3].

Consider `CCOC(=O)c1ccc(NC(=O)Nc2ccc(-c3ccc(-c4nc5cccc(C)c5[nH]4)s3)cc2)cc1`, for which the inhibition was determined as 1.67% in assay [1], 0.41% in assay [2] and 0.88% in assay [3].

In the case of `N=C(N)NN=CC(=O)Nc1cccc(C(F)(F)F)c1`, the inhibition was 0.23% in assay [1], 0.15% in assay [2] and -1.62% in assay [3].

Turning to `O=C(OCC1CCN(Cc2ccccc2)C1)c1ccc(Cl)cc1` (centres undefined), the results for the inhibition in assay [1], in assay [2] and in assay [3] were 0.47%, 1.6% and 2.14%, respectively.

`COc1ccc(C2CC(c3cccs3)=NN2C(=O)COc2cccc3c2CCCC3O)cc1OC` (centres undefined): the inhibition was -1.84% in assay [1], -0.04% in assay [2] and 4.14% in assay [3].

`Cc1cc(C(F)(F)F)cc(-n2ncc(-c3ccc(C(=O)NCc4ccccc4N)cc3)c2N)n1`: the inhibition in assay [1] stood at 104%; in assay [2], 98.5%; in assay [3], 57.5%.

With `CC(CN1CCN(C)CC1)C(=O)Nc1ccc(-c2ccc(-c3nc4cc(C(F)(F)F)ccc4[nH]3)cc2)cc1` (centres undefined), the inhibition is 6.67% in assay [1], 4.86% in assay [2] and 2.49% in assay [3].

Turning to `O=C1CSc2ccc(CNC3CCN(CCc4c(Cl)cnc5ccc(F)cc45)CC3)nc2N1`, the inhibition in assay [1] amounted to 0.93%; in assay [2], 1.12%; in assay [3], 2.97%.

As to `CCOc1cc(N)c2nc3ccc([N+](=O)[O-])cc3cc2c1`, the inhibition in assay [1] stood at 16.1%; in assay [2], 20.1%; in assay [3] it was 6.39%.

Regarding `CCOC(=O)[C@H](Cc1cc([N+](=O)[O-])c(Oc2ccc(OC)c(Cc3ccc(OC)c(C(C)C)c3)c2)c([N+](=O)[O-])c1)NC(=O)C(F)(F)F`, the inhibition in assay [1] was found to be 10.8%; in assay [2], 9.19%; in assay [3] it was 12.6%.

Take `Nc1cnc(C#Cc2cc3ncnc(N(CCN4CCOCC4)c4ccc(OCc5cccc(F)c5)c(Cl)c4)c3s2)cn1`: the inhibition in assay [1] is 1.16%; in assay [2], 0.42%; in assay [3], -3.58%.

For the molecule `CN1CCN(CCCN(Cc2ccc(-c3cccc(CNCc4ccc5c(c4)OCO5)c3)cc2)C(=O)NCCc2ccccc2)CC1`, the figures for the inhibition in assay [1], in assay [2] and in assay [3] were 5.4%, 2.67% and 3.58%, respectively.

Regarding `O=C(N[C@@H](Cc1ccccc1)C(=O)NCCN1CCCCC1)c1ccc(O)c(-c2ccc(Cl)c(Cl)c2)c1`, the inhibition was 1.95% in assay [1], 3.59% in assay [2] and 0.78% in assay [3].

`O=[N+]([O-])c1ccc(Nc2nc(N/N=C/c3cccc(O)c3)nc(N3CCCC3)n2)cc1`: the inhibition in assay [1] was determined as 3.46%; in assay [2], 3.1%; in assay [3] it was 1.31%.

On to `CN(CCON1C(=N)N=C(N)NC1(C)C)c1ccccc1`, for which the inhibition was -0.49% in assay [1], 0.33% in assay [2] and 0.35% in assay [3].

For the molecule `O=C(NCCCCN1CCC(c2ccc3c(c2OCCN2CCCC2=O)CCCC3)CC1)c1ccc(-c2ccc(C(F)(F)F)cc2)cc1`, the inhibition was -1.16% in assay [1], 0.75% in assay [2] and -0.45% in assay [3].

Turning to `CCCN(CC1CC1)c1ncc(-c2cccc(CNCCC3CCCN3C)c2)cn1` (centres undefined), the inhibition in assay [1] was 98.4%; in assay [2] it was 26.8%; in assay [3] it was 104%.

Turning to `O=[N+]([O-])c1ccc(N/C(=N\c2ccccc2Br)NCCOc2ccccc2)c(O)c1`, the inhibition in assay [1] is 0.7%; in assay [2] it was -0.42%; in assay [3] it was -2.35%.

Take `COC(=O)c1cccc(NC(=O)NC2CCN(c3ccnc(Nc4ccc(F)cc4)n3)C2)c1` (centres undefined): the inhibition in assay [1] was 2.08%; in assay [2], 1.14%; in assay [3], -0.55%.

For `FC(F)(F)c1cccc(CCNc2nccc(NCc3ccc(Cl)cc3Cl)n2)c1`, the inhibition in assay [1] is 9.74%; in assay [2], 6.08%; in assay [3] it was 1.55%.

Turning to `c1cncc(CCNCc2cccc(-c3csc(-c4nc5ccccc5[nH]4)c3)c2)c1`, the inhibition came out at 4.04% in assay [1], 4.06% in assay [2] and 2.64% in assay [3].

Turning to `Cc1ccc(C(NC(=O)C2CCCCC2)c2ccc3cccnc3c2O)cc1` (centres undefined), the figures for the inhibition in assay [1], in assay [2] and in assay [3] were 0.75%, 1.7% and 0.54%, respectively.

Take `CCOc1ccc2c(N/N=C/c3cccc([N+](=O)[O-])c3)cc(C)nc2c1`: the inhibition in assay [1] was 5.98%; in assay [2], 4.85%; in assay [3], 4.14%.

Consider `CCCc1cc(OCCCOc2ccccc2)ccc1OCCCON1C(=N)N=C(N)NC1(C)C`, for which the inhibition in assay [1] was 20.6%; in assay [2], 26.8%; in assay [3] it was 14%.

For `CCCc1cc(OC)c(CC2c3cc(O)c(Cl)cc3C(c3ccccc3)CN2C)cc1OC` (centres undefined), the inhibition stood at 7.84% in assay [1], 1.11% in assay [2] and 3.98% in assay [3].

For `O=C(N[C@@H](CC1CCCCC1)C(=O)NCc1cccc2ccccc12)c1ccc(O)c(-c2ccc(Cl)c(Cl)c2)c1`, the inhibition in assay [1] stood at 2.54%; in assay [2], 2.25%; in assay [3], 2.22%.

Turning to `COc1cc(CCNc2nc(NCc3cccc4ccccc34)nc(N3CCC(N)CC3)n2)ccc1O`, the figures for the inhibition in assay [1], in assay [2] and in assay [3] were 5.69%, 4.98% and 2.74%, respectively.

`N=C(N)c1ccc(NC(=O)c2cc(Sc3ccc(O)c(C(=O)Nc4ccc(C(=N)N)cc4)c3)ccc2O)cc1`: the inhibition was found to be 9.7% in assay [1], 10.9% in assay [2] and 4.34% in assay [3].

With `O=C(Nc1ccc(C(=O)N2CCN(CCN3CCN(c4cccc(C(F)(F)F)c4)CC3)CC2)cc1)c1ccc(C(F)(F)F)cc1`, the inhibition worked out at 2.54% in assay [1], 2.63% in assay [2] and 1.69% in assay [3].

On to `COc1ccc(O)c(C(=O)c2cc(C(=O)NC3CCCCC3)c(=O)n(C3CCCCC3)c2)c1`, for which the inhibition was 5.33% in assay [1], 4.33% in assay [2] and 3.2% in assay [3].

Regarding `CC1(C)N=C(N)N=C(N)N1OCCCc1ccccc1`, the results for the inhibition in assay [1], in assay [2] and in assay [3] were 1.22%, 2.68% and 2.65%, respectively.

For `CC(C)N1CCN(C(CN2CCN(CCCOc3cccc(-c4ccccc4)c3)CC2)c2ccc(F)cc2)CC1` (centres undefined), the inhibition stood at 0.87% in assay [1], 2.77% in assay [2] and 0.81% in assay [3].

`O=C(Nc1ccc2c(c1)CCNCC2)c1ccc(-c2ccc(Cl)cc2)cc1`: the results for the inhibition in assay [1], in assay [2] and in assay [3] were 58.3%, 104% and 109%, respectively.

For `CN(C)Cc1c(O)ccc2[nH]c(-c3cccc(F)c3)nc12`, the inhibition was 2.87% in assay [1], 2.53% in assay [2] and 0.64% in assay [3].

`O=C(Nc1cccc(CN2CCCN(Cc3ccc(F)cc3)CC2)c1)c1cc2ccccc2s1`: the inhibition in assay [1] was -2.26%; in assay [2], -1.55%; in assay [3], -0.88%.

In the case of `NC(=O)c1ccsc1NC(=O)CNC(c1ccccc1)c1ccccc1`, the inhibition in assay [1] amounted to 2.02%; in assay [2] it was 3.09%; in assay [3], 1.15%.

As to `CC(C)c1ccc(NC(=O)c2ccc(C(=O)NC3CCN(CC4CCCCC4)CC3)cc2)cc1`, the figures for the inhibition in assay [1], in assay [2] and in assay [3] were 0.94%, -0.49% and 0.52%, respectively.

For `CCC(C)NCc1c(O)ccc2c(CNC(C)CC)c(O)ccc12` (centres undefined), the values for the inhibition in assay [1], in assay [2] and in assay [3] were 2.24%, 3.63% and 2.13%, respectively.

For the molecule `CO/C(=C\C=C\c1cc2cc(Cl)c(Cl)cc2[nH]1)C(=O)NC1CC2CCC(C1)N2C` (centres undefined), the inhibition is 0.15% in assay [1], 1.93% in assay [2] and -1.99% in assay [3].

`Cc1cc(N[C@@H](Cc2ccccc2)C(=O)NCc2cccc(F)c2)nc(NCCc2ccccc2)n1`: the inhibition in assay [1] was determined as 5.82%; in assay [2], 4.21%; in assay [3], 2.48%.

For the molecule `c1ccc(C2=NN=C(c3ccccn3)C3C4CC(C23)C2C3CC(c5ccccc53)C42)nc1` (centres undefined), the inhibition in assay [1] stood at 5.41%; in assay [2] it was 4.38%; in assay [3], 1.22%.

Take `Cc1[nH]c(C)c(-c2ccc(-c3cccc(C(F)(F)F)c3)nc2)c(=O)c1Br`: the results for the inhibition in assay [1], in assay [2] and in assay [3] were 9.61%, 8.1% and 6.29%, respectively.

For the molecule `CN1CCN(CCNc2c3ccccc3nc3ccc4ccccc4c23)CC1`, the inhibition in assay [1] came out at 18.8%; in assay [2] it was 17%; in assay [3] it was 12.5%.

As to `CCCCNCc1ccc(-c2nc(CN(CCCn3ccnc3)C(=O)NC3CC3c3ccccc3)cs2)cc1` (centres undefined), the inhibition in assay [1] is 3.77%; in assay [2], 3.79%; in assay [3], 4.29%.

On to `O=C(/C=C/c1ccc(Cl)c(Cl)c1)NC1CCN(Cc2ccc(O)cc2)C1` (centres undefined), for which the results for the inhibition in assay [1], in assay [2] and in assay [3] were 1.46%, -0.06% and -0.76%, respectively.

Turning to `O=C(/C=C/c1cccs1)NCC(NCCCNc1cc(=O)c2ccccc2[nH]1)c1cc(Br)cc(Br)c1` (centres undefined), the inhibition in assay [1] came to 4.13%; in assay [2], 3.76%; in assay [3] it was 4.57%.

The record behind these values is ChEMBL document CHEMBL3433997, “St. Jude Leishmania screening dataset” (2016).
